This note sets out measurements from PubChem BioAssay (NCI).

Values joined by “and” are separate entries in the source; they are usually repeats but may differ in a detail not shown here. Identical values can stand only once. This is part of a sample that, as a whole, favours compounds with a hit. Of some 79,000 tested, about 15% had one in any assay. Unmarked numbers belong to inactive results. Active and inactive are the calls of the source. Rule as the data show it: active = growth inhibition above about 70%; inactive = the rest.

The nature of test [1]: NCI Yeast Anticancer Drug Screen. Data for the rad50 strain (AID 155).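 Also: 0% = growth of vehicle-only cultures of the same strain.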 The following applies: S. cerevisiae rad50 strain growth inhibition, hits give high values. A digest of the protocol: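 A DNA repair-deficient yeast mutant serves as the test organism; compound-induced growth inhibition is calculated against vehicle-treated cells.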
The nature of test [2]: NCI Yeast Anticancer Drug Screen. Data for the mec2-1 strain (AID 157). The following applies: S. cerevisiae mec2-1 strain, hits give high values. An outline of the steps:
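Growth inhibition is read against vehicle-treated controls after compound exposure of the mec2-1 yeast strain, which is defective in DNA damage repair or cell cycle control.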

Test [3] is described as follows: NCI Yeast Anticancer Drug Screen. Data for the sgs1 mgt1 strain (AID 161).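 Also: 0% = growth of cultures given vehicle only.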 Conditions: S. cerevisiae sgs1 mgt1 strain, hits give high values. An outline of the steps: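 Growth of a repair-deficient yeast mutant was monitored after compound treatment and expressed as inhibition relative to vehicle-treated cultures.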
The nature of test [4]: NCI Yeast Anticancer Drug Screen. Data for the cln2 rad14 strain (AID 165).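 Also: 0% = growth equal to vehicle treated cultures.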 The following applies: S. cerevisiae cln2 rad14 strain, hits give high values. An outline of the steps:
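Growth inhibition, relative to vehicle-treated controls, is the read-out. The test organism is a yeast strain with defined genetic alterations, cln2 rad14.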

Test [5] in a line: NCI Yeast Anticancer Drug Screen. Data for the bub3 strain (AID 167). Conditions: S. cerevisiae bub3 mutant strain, hits give high values. An outline of the steps:
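Inhibition values come from growth of compound-treated mutant yeast normalised to vehicle-treated controls.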

The nature of test [6]: NCI Yeast Anticancer Drug Screen. Data for the mlh1 rad18 strain (AID 175). Conditions: S. cerevisiae mlh1 rad18 strain growth inhibition, hits give high values. A digest of the protocol:
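Cells of a genetically altered yeast strain, deficient in DNA damage repair, were treated with compound. Their growth was then compared with that of vehicle-treated cultures to give inhibition.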

Where [7] appears, read: at 5.0 µM (retest, dose inferred, filed as 0.5).
Setting [8] is: at 50.0 µM (retest, dose inferred, filed as 5.0).

With `COc1cc2c(cc1OC)CN1CCc3cc(OC)c(OC)cc3C1C2` (stereo not given), the growth inhibition in test [1] (at 50.0 µM) is -1.3% and 16.1%; in test [2] (at 50.0 µM) it was -54.6% and 11.9%; in test [3] (at 50.0 µM), -28.2% and 14.3%; in test [4] (at 50.0 µM), 0.7% and 7.8%; in test [5] (at 50.0 µM) it was -51.4% and 17.4%; in test [6] (at 50.0 µM), -38.5% and 18.1%.

Take `CSC(SC)=C(C#N)C(=O)Nc1cccc(Cl)c1`: the growth inhibition was 78% (active) in test [1] (setting [7]); 97% (active) in test [1] (setting [8]); 62% in test [2] (setting [7]); 99% (active) in test [2] (setting [8]); 65% in test [3] (setting [7]); 99% (active) in test [3] (setting [8]). Also, the growth inhibition in test [4] (setting [7]) was 39%; in test [4] (setting [8]), 98% (active); in test [5] (setting [7]) it was 65%; in test [5] (setting [8]) it was 99% (active); in test [6] (setting [7]) it was 56%; in test [6] (setting [8]), 97% (active).

For `C[N+](C)(C)c1ncnc2c1ncn2C1CC(O)C(CO)O1` (stereo not given), the growth inhibition in test [1] (at 50.0 µM) is 21.2% and -23.1%; in test [2] (at 50.0 µM), 8.45% and 7%; in test [3] (at 50.0 µM), 15.7% and -2.85%; in test [4] (at 50.0 µM), 3.1% and -6.45%; in test [5] (at 50.0 µM) it was -33% and 10.6%; in test [6] (at 50.0 µM) it was 7.55% and 8.6%.

Turning to `O=C(O)CCCCCCCCCCCCC1C=CCC1` (stereo not given), the growth inhibition in test [1] (at 50.0 µM) was -11.2% and -0.55%; in test [2] (at 50.0 µM) it was -31.5% and -17.9%; in test [3] (at 50.0 µM) it was 5.95% and -4.1%; in test [4] (at 50.0 µM), -4.4% and 9.45%; in test [5] (at 50.0 µM) it was -22.8% and -16.8%; in test [6] (at 50.0 µM), -11.2% and -6.05%.

Turning to `COCc1c(C#N)c(Cl)nc(C)c1[N+](=O)[O-]`, the growth inhibition in test [1] (setting [7]) was 14%; in test [1] (setting [8]), 76% (active); in test [2] (setting [7]), 7%; in test [2] (setting [8]), 90% (active); in test [3] (setting [7]) it was 14%; in test [3] (setting [8]), 94% (active). Further, the growth inhibition was 8% in test [5] (setting [7]), 97% (active) in test [5] (setting [8]), 0% in test [6] (setting [7]) and 94% (active) in test [6] (setting [8]).

For the compound `CC(=O)O[C@H]1C(=O)[C@@]2(C)C(C(OC(=O)c3ccccc3)[C@]3(O)CC(OC(=O)[C@H](OC(=O)CCC(=O)O)C(NC(=O)c4ccccc4)c4ccccc4)C(C)=C1C3(C)C)C1(OC(C)=O)COC1C[C@@H]2O` (stereo not given in full), the growth inhibition is 12.9% and 26.6% in test [1] (at 50.0 µM); 10.1% and 18.2% in test [2] (at 50.0 µM); -19.2% and -19.7% in test [3] (at 50.0 µM); -15.8% and -13.2% in test [4] (at 50.0 µM); -6.95% and -15.3% in test [5] (at 50.0 µM).

For `CC(=O)OCC(OC(C)=O)C(OC(C)=O)C(OC(C)=O)C(COC(=O)c1ccccc1)OC(=O)c1ccccc1` (stereo not given), the growth inhibition is 4.35% and 18.9% in test [1] (at 50.0 µM); -3.75% and 5.75% in test [2] (at 50.0 µM); -10.6% and -4.1% in test [3] (at 50.0 µM); -21.1% and 3.7% in test [4] (at 50.0 µM); 4.35% and -0.35% in test [5] (at 50.0 µM); 2.15% and 10.3% in test [6] (at 50.0 µM).

Regarding `CCCCN(CCCC)C(=O)C(C)OC(C)=O` (stereo not given), the growth inhibition in test [1] (setting [7]) is 0%; in test [1] (setting [8]), 25%; in test [2] (setting [7]), -4%; in test [2] (setting [8]) it was 0%; in test [3] (setting [7]), -3%; in test [3] (setting [8]), 6%. Also, the growth inhibition was 10% in test [4] (setting [7]); 1% in test [4] (setting [8]); -2% in test [5] (setting [7]); -8% in test [5] (setting [8]); -38% in test [6] (setting [7]); 8% in test [6] (setting [8]).

As to `Cc1cc(C(=O)c2ccccc2Cl)ccc1O`, the growth inhibition in test [1] (setting [7]) was 10%; in test [1] (setting [8]), 98% (active); in test [2] (setting [7]), -5%; in test [2] (setting [8]) it was 99% (active); in test [3] (setting [7]), 3%; in test [3] (setting [8]) it was 98% (active). In addition, the growth inhibition in test [4] (setting [7]) is -2%; in test [4] (setting [8]), 98% (active); in test [6] (setting [7]), 10%; in test [6] (setting [8]), 98% (active).

On to `N#C/C(=N\O)C(N)=O`, for which the growth inhibition in test [1] (setting [7]) was 19%; in test [1] (setting [8]) it was 87% (active); in test [2] (setting [7]), -3%; in test [2] (setting [8]), 93% (active); in test [3] (setting [7]) it was 2%; in test [3] (setting [8]) it was 83% (active). Further, the growth inhibition in test [4] (setting [7]) was -1%; in test [4] (setting [8]), 75% (active); in test [5] (setting [7]), 3%; in test [5] (setting [8]), 86% (active); in test [6] (setting [7]), 26%; in test [6] (setting [8]) it was 86% (active).
